tested on: PPARg:RXRa 270nM:90nM, anti-RXR (NR concentration 270 nM, RXRa partner concentration 90 nM); assay: PBM binding z-score (relative to random genomic background probes); higher = stronger binding; sequences stand for … in GC…GCGATTGACAGCGTAGAATGAAGG
Summary of the method: (§1)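 Each nuclear receptor dimer, without ligand, was incubated for 1 h on custom Agilent 4×180K protein-binding microarrays. Binding was detected with antibodies against each partner (one per run), and scanned fluorescence was regression-normalized. The binding z-scores are referenced to random human genomic background probes.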

Sequence | PBM binding z-score
TGAATGAGGTTATAAGATCAGGCAACGTTGCAAA | 2.02
CGAACGAGGGCATGAGTTGACAGCAAATGCCGAT | 1.54
CGAACTGGGTCATTGACAGGACAGTGAATAGTAA | 5.84
GCTGCTAGGCCAACTGATGGTCAGCTAAAGCTCG | -0.849
TCTAGTTGGTCACGGAGGTCACACACGACGGGTA | 4.11
CGTCCAAGGTCAATGCTAGGACAGTGAAAGCATT | 4.09
CAAACTAGGTCAGAACAGGACAGTGAAGGATGAT | 4.56
ATCTCTAGGAAACAAGTTCAGTGAAAGAGAGGAC | 0.0222
AGTCAAAGTTCATCTAGGTAACTTAAGATATGCT | 6.26
TCTAGTTGGTCACGGAGGTCACCCACGACGGGTA | 4.07
CAAACTAGGTCACGAAAGGTCAATGTCGAATGAC | 8.29
ATAGACAGGTGAGTGAAGGTAACTCAGCTGGACG | 0.369
CCCACTGGGCCAAGGTCATTGATCAGTCAAAGCA | 4.12
ATATGTAGGTTGTCGGGTCATTCAGTTTGCGCAT | 3.27
ACTAGCAGGCCAAGTTTGGGTCACTTAAACAAAG | 0.715
GGAACGAGGGCAAGTTGATAGCAGAGTTTGATGG | 1.03
GCGACTGGAGCATCAGCAGGTTACCATAACTTAA | -0.223
AATACAGGGTCACAAGGCCAGAGTAGGTACGAAT | 6.69

tested on: PPARg:RXRa 30nM:10nM, anti-RXR (NR concentration 30 nM, RXRa partner concentration 10 nM); assay: as above
Summary of the method: as §1

Sequence | PBM binding z-score
TCAATGAGGTTAAAGATCAGGGAACGTGGCGTCG | 5.03
TAGCTTAGGTCATTGGGCCAGTATAGTACGCATC | 1
GGAACCAGGGCAAGTTGATAGCAGAGTTTGATGG | -0.119
TTACCAAGATGAAGGTCGTTGATCCCTCTGTAGA | 1.5
TCTTGTAGATCAAGCAGGTTAAGAACGCCTGAGT | 2.6
TGAATGAGGTTAAAGATCAGGGCACGTGGCGTCG | 4.67
ATCTCTAGGTAAGACTCCGTTCAGTGAAGAACGC | 0.111
CCAGACAGGTAAAAGGTAACTCAGTCTGGTACGC | 2.27
TCATATAGGTAAAAGGTGAAATTCGGTGTGGTAA | 8.19
GGAACGAGGACAAGTTGATAGCAGAGTTTGATGG | -0.0459
TCGAGTAGGTTTGTCGGGGCATTCAGCCAACATA | 1.1
GATACAGGGTCAGCTAGAGGCCAGAGTGTGGAAA | 0.644
TAGCCAAGGTCATGGGCCAGTATACCACGCGAAC | 2.19
GCTAGTTGGTGAGTAAAAGGTCACACACCGGTCG | 3.09
CCTACTGGGCCATCAGATCATTGATATCAACGTT | 0.163
TAGCCTAGGTCATCCGGGCCAGTATAGTGTCGGC | 0.0412
CGTCCAAGGTCAAAGGACAGTGAAGAGATGACGG | 2.46
TCACGGAGGACACGAAAGGTCAGAGCTCGACATC | 2.28
AATGCAGGGTCACTAGGCCAGAGTAGGTACGAAT | 3.41
CGAACTAGGTCATTGGCAGGACAGTGAATAGTAA | 3.37

Sequence | PBM binding z-score
TCATATAGGTAATACAGGTGAAGGTCGGCATCTA | 4.02
AGAATGAGGTTAAGATCAGTGAAACAGAATACAT | 1.23
TGAATGAGGTTATAAGATCAGGCAACGTTGCAAA | 1.21
CGAACGAGGGCATGAGTTGACAGCAAATGCCGAT | -0.213
CGAACTGGGTCATTGACAGGACAGTGAATAGTAA | 2.72
GCTGCTAGGCCAACTGATGGTCAGCTAAAGCTCG | -1.22
TCTAGTTGGTCACGGAGGTCACACACGACGGGTA | 3.73
CGTCCAAGGTCAATGCTAGGACAGTGAAAGCATT | 1.22
CAAACTAGGTCAGAACAGGACAGTGAAGGATGAT | 2.45
ATCTCTAGGAAACAAGTTCAGTGAAAGAGAGGAC | 0.37
AGTCAAAGTTCATCTAGGTAACTTAAGATATGCT | 2.93
TCTAGTTGGTCACGGAGGTCACCCACGACGGGTA | 3.3
CAAACTAGGTCACGAAAGGTCAATGTCGAATGAC | 6.83
ATAGACAGGTGAGTGAAGGTAACTCAGCTGGACG | 0.155
CCCACTGGGCCAAGGTCATTGATCAGTCAAAGCA | 1.57
ATATGTAGGTTGTCGGGTCATTCAGTTTGCGCAT | 1.09
ACTAGCAGGCCAAGTTTGGGTCACTTAAACAAAG | -0.186
GGAACGAGGGCAAGTTGATAGCAGAGTTTGATGG | -0.0238
GCGACTGGAGCATCAGCAGGTTACCATAACTTAA | -0.632
AATACAGGGTCACAAGGCCAGAGTAGGTACGAAT | 3.96

tested on: PPARg:RXRa 90nM:30nM, anti-RXR (NR concentration 90 nM, RXRa partner concentration 30 nM); assay: as above
Summary of the method: as §1

Sequence | PBM binding z-score
TCAATGAGGTTAAAGATCAGGGAACGTGGCGTCG | 5.65
TAGCTTAGGTCATTGGGCCAGTATAGTACGCATC | 2.18
GGAACCAGGGCAAGTTGATAGCAGAGTTTGATGG | 0.257
TTACCAAGATGAAGGTCGTTGATCCCTCTGTAGA | 1.72
TCTTGTAGATCAAGCAGGTTAAGAACGCCTGAGT | 1.7
TGAATGAGGTTAAAGATCAGGGCACGTGGCGTCG | 6.24
ATCTCTAGGTAAGACTCCGTTCAGTGAAGAACGC | 0.441
CCAGACAGGTAAAAGGTAACTCAGTCTGGTACGC | 3.94
TCATATAGGTAAAAGGTGAAATTCGGTGTGGTAA | 8.89
GGAACGAGGACAAGTTGATAGCAGAGTTTGATGG | -0.0367
TCGAGTAGGTTTGTCGGGGCATTCAGCCAACATA | 0.717
GATACAGGGTCAGCTAGAGGCCAGAGTGTGGAAA | 2.07
TAGCCAAGGTCATGGGCCAGTATACCACGCGAAC | 4.55
GCTAGTTGGTGAGTAAAAGGTCACACACCGGTCG | 4.99
CCTACTGGGCCATCAGATCATTGATATCAACGTT | 1.28
TAGCCTAGGTCATCCGGGCCAGTATAGTGTCGGC | 1.5
CGTCCAAGGTCAAAGGACAGTGAAGAGATGACGG | 4.8
TCACGGAGGACACGAAAGGTCAGAGCTCGACATC | 2.43
AATGCAGGGTCACTAGGCCAGAGTAGGTACGAAT | 5.76
CGAACTAGGTCATTGGCAGGACAGTGAATAGTAA | 5.72

Sequence | PBM binding z-score
TCATATAGGTAATACAGGTGAAGGTCGGCATCTA | 3.78
AGAATGAGGTTAAGATCAGTGAAACAGAATACAT | 1.78
TGAATGAGGTTATAAGATCAGGCAACGTTGCAAA | 1.73
CGAACGAGGGCATGAGTTGACAGCAAATGCCGAT | 0.897
CGAACTGGGTCATTGACAGGACAGTGAATAGTAA | 5.44
GCTGCTAGGCCAACTGATGGTCAGCTAAAGCTCG | -1.14
TCTAGTTGGTCACGGAGGTCACACACGACGGGTA | 3.75
CGTCCAAGGTCAATGCTAGGACAGTGAAAGCATT | 2.76
CAAACTAGGTCAGAACAGGACAGTGAAGGATGAT | 3.64
ATCTCTAGGAAACAAGTTCAGTGAAAGAGAGGAC | -0.00536
AGTCAAAGTTCATCTAGGTAACTTAAGATATGCT | 5.64
TCTAGTTGGTCACGGAGGTCACCCACGACGGGTA | 3.64
CAAACTAGGTCACGAAAGGTCAATGTCGAATGAC | 8.33
ATAGACAGGTGAGTGAAGGTAACTCAGCTGGACG | 0.444
CCCACTGGGCCAAGGTCATTGATCAGTCAAAGCA | 3.3
ATATGTAGGTTGTCGGGTCATTCAGTTTGCGCAT | 2.63
ACTAGCAGGCCAAGTTTGGGTCACTTAAACAAAG | 0.815
GGAACGAGGGCAAGTTGATAGCAGAGTTTGATGG | 0.39
GCGACTGGAGCATCAGCAGGTTACCATAACTTAA | -0.253
AATACAGGGTCACAAGGCCAGAGTAGGTACGAAT | 5.46

From the supplement of paper PMC6555819
